Screen size: about 5,500 compounds; about 2,000 (36%) were called active. Roughly 18% stayed inconclusive and do not appear here. Rule as the data show it: active = normalized growth mostly below about 0.91 (no sharp cut-off); inconclusive = no clear call, values can overlap the other calls; inactive = mostly above about 0.92. The list shows a part of the results.
Experiment: chemical genetic growth profiling, strain panel (AID 1159580);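 also: tested at 20 µM; growth read once vehicle control cultures reached saturation at 30 °C; 1 = growth at the plate median or of vehicle wells; lower values mean less growth of the strain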
Conditions: S. cerevisiae deletion strains, growth OD
[1] = locus YAL013W, strain DEP1, active compounds read low
[2] = locus YAL040C, strain CLN3, active compounds read low
[3] = locus YCL061C, strain MRC1 (second series), active compounds read low
[4] = locus YDR363W, strain ESC2, active compounds read low
[5] = locus YER002W, strain NOP16, active compounds read low
[6] = locus YGR078C, strain PAC10, active compounds read low
[7] = locus YGR229C, strain SMI1, active compounds read low
[8] = locus YMR307W, strain GAS1, active compounds read low
[9] = locus YNL128W, strain TEP1, active compounds read low
[10] = locus YNL175C, strain NOP13, active compounds read low
[11] = locus YNL197C, strain WHI3, active compounds read low
[12] = locus YNL224C, strain SQS1, active compounds read low
[13] = locus YOR083W, strain WHI5 (second series), active compounds read low

Measured: normalized growth

COc1ccccc1NC(=O)Nc1nc(-c2cccnc2)nc2ccccc12
inactive: [1] 1.01 | [2] 1.02 | [3] 1 | [4] 1.02 | [5] 1.04 | [6] 0.993 | [7] 1.01 | locus YMR263W, strain SAP30, active compounds read low 1.01 | [8] 1.02 | [9] 0.998 | [10] 0.977 | [11] 1.01 | [12] 1.01 | [13] 1.01 | locus YPL055C, strain LGE1, active compounds read low 1.01

OC1CCCCC1N1CCC(c2ccccc2)CC1 (stereo not given)
inactive: [1] 0.998 | locus YAL021C, strain ccr4, active compounds read low 0.998 | locus YAL026C, strain drs2, active compounds read low 0.994 | locus YAL030W, strain snc1, active compounds read low 0.992 | [2] 0.998 | locus YBL061C, strain skt5, active compounds read low 0.994 | locus YBR009C, strain hhf1, active compounds read low 0.957 | locus YBR023C, strain chs3, active compounds read low 0.999 | locus YBR171W, strain sec66, active compounds read low 0.99 | locus YBR231C, strain swc5, active compounds read low 0.993 | locus YBR279W, strain paf1, active compounds read low 0.999 | locus YCL011C, strain gbp2, active compounds read low 0.996 | locus YCL016C, strain dcc1, active compounds read low 0.989 | [3] 1.01 | locus YCL061C, strain MRC1, active compounds read low 0.993 | locus YCL069W, strain vba3, active compounds read low 0.989 | locus YCR088W, strain abp1, active compounds read low 0.983 | locus YDL005C, strain med2, active compounds read low 0.992 | locus YDL040C, strain nat1, active compounds read low 0.993 | locus YDR001C, strain nth1, active compounds read low 0.984 | locus YDR069C, strain doa4, active compounds read low 0.998 | locus YDR137W, strain rgp1, active compounds read low 0.945 | locus YDR150W, strain NUM1, active compounds read low 1 | locus YDR159W, strain sac3, active compounds read low 0.997 | locus YDR195W, strain ref2 0.941 | locus YDR297W, strain sur2, active compounds read low 0.995 | locus YDR334W, strain swr1, active compounds read low 0.996 | locus YDR335W, strain msn5, active compounds read low 0.997 | [4] 1.01 | locus YDR392W, strain spt3, active compounds read low 0.902 | locus YEL003W, strain gim4, active compounds read low 0.994 | locus YEL037C, strain rad23, active compounds read low 0.99 | locus YEL061C, strain CIN8 (second series), active compounds read low 0.989 | [5] 0.992 | locus YER015W, strain faa2, active compounds read low 0.992 | locus YER016W, strain bim1, active compounds read low 0.993 | locus YER111C, strain swi4, active compounds read low 0.978 | locus YER155C, strain BEM2 (second series), active compounds read low 0.96 | locus YFR010W, strain ubp6, active compounds read low 0.988 | locus YGL167C, strain pmr1, active compounds read low 0.986 | locus YGL173C, strain kem1, active compounds read low 0.994 | locus YGL227W, strain vid30, active compounds read low 0.988 | locus YGL240W, strain doc1, active compounds read low 1.01 | locus YGL253W, strain hxk2, active compounds read low 0.996 | [6] 1.01 | [7] 1.01 | locus YHR013C, strain ard1, active compounds read low 0.941 | locus YHR027C, strain rpn1, active compounds read low 0.988 | locus YHR030C, strain SLT2, active compounds read low 0.979 | locus YHR079C, strain IRE1, active compounds read low 0.983 | locus YHR142W, strain chs7, active compounds read low 1.01 | locus YJL092W, strain hpr5, active compounds read low 0.989 | locus YJL095W, strain BCK1 (second series), active compounds read low 0.993 | locus YJL095W, strain BCK1, active compounds read low 0.984 | locus YJL115W, strain asf1, active compounds read low 0.991 | locus YJL129C, strain trk1, active compounds read low 1.02 | locus YJL154C, strain vps35, active compounds read low 0.987 | locus YJL164C, strain tpk1, active compounds read low 1 | locus YJL166W, strain qcr8, active compounds read low 1 | locus YJL187C, strain SWE1, active compounds read low 0.996 | locus YJR066W, strain TOR1, active compounds read low 0.934 | locus YKL160W, strain elf1, active compounds read low 1.02 | locus YKR026C, strain gcn3, active compounds read low 0.975 | locus YKR091W, strain srl3, active compounds read low 0.983 | locus YLL001W, strain dnm1, active compounds read low 0.981 | locus YLL026W, active compounds read low 0.995 | locus YLL041C, strain sdh2, active compounds read low 0.99 | locus YLR027C, strain aat2, active compounds read low 0.992 | locus YLR113W, strain HOG1, active compounds read low 0.999 | locus YLR221C, strain rsa3, active compounds read low 1.01 | locus YLR258W, strain gsy2, active compounds read low 0.984 | locus YLR262C, strain YPT6 (second series), active compounds read low 0.945 | locus YLR320W, strain mms22, active compounds read low 0.998 | locus YLR342W, strain FKS1, active compounds read low 0.981 | locus YLR357W, strain rsc2, active compounds read low 0.979 | locus YLR370C, strain arc18, active compounds read low 0.992 | locus YLR384C, strain iki3, active compounds read low 0.983 | locus YML120C, strain ndi1, active compounds read low 1.02 | locus YMR058W, strain fet3, active compounds read low 0.999 | locus YMR125W, strain sto1, active compounds read low 0.988 | locus YMR129W, active compounds read low 0.985 | locus YMR205C, strain PFK2, active compounds read low 0.953 | locus YMR231W, strain pep5, active compounds read low 0.988 | [8] 0.991 | locus YNL071W, strain lat1, active compounds read low 0.999 | [9] 0.978 | locus YNL153C, strain GIM3, active compounds read low 0.997 | [10] 0.994 | locus YNL183C, strain NPR1, active compounds read low 0.937 | [11] 0.993 | locus YNL209W, strain ssb2, active compounds read low 0.993 | [12] 0.997 | locus YNL248C, strain rpa49, active compounds read low 1.02 | locus YNL322C, strain KRE1 (second series), active compounds read low 0.992 | locus YNR049C, strain mso1, active compounds read low 0.989 | locus YOR001W, strain rrp6, active compounds read low 1.01 | locus YOR070C, strain gyp1, active compounds read low 0.992 | locus YOR080W, strain dia2, active compounds read low 0.988 | [13] 1 | locus YOR083W, strain WHI5, active compounds read low 1.02 | locus YOR106W, strain vam3, active compounds read low 1.02 | locus YOR231W, strain MKK1, active compounds read low 0.986 | locus YOR265W, strain rbl2, active compounds read low 0.993 | locus YOR270C, strain vph1, active compounds read low 1 | locus YOR290C, strain snf2, active compounds read low 0.911 | locus YPL051W, strain arl3, active compounds read low 0.999 | locus YPL078C, strain atp4, active compounds read low 1.01 | locus YPL106C, strain sse1, active compounds read low 0.98 | locus YPL240C, strain hsp82, active compounds read low 1 | locus YPL256C, strain CLN2, active compounds read low 1

— PubChem BioAssay AID1159580 (chemical genetic matrix, 2015)
